Results on 19 compounds are retold here after PubChem BioAssay AID1159569 (Broad Institute, 2015).

This test is described as follows: HepG2 cell cytotoxicity, dose response, cytotoxicity control, plate reader, dry powder samples (AID 1159569). The settings on record: HepG2 cytotoxicity counterscreen; series mostly up to 50 µM. (A counterscreen serves to expose hits that act by an unwanted route or on another target.)

Measured potencies and affinities stand elsewhere. Records with an inconclusive call do not appear. Active and inactive are the calls of the source. The rule behind the calls is not given here.

Consider `COc1ccc(NC(=O)N(C)C[C@H]2Oc3c(NC(=O)Nc4ccccc4)cccc3C(=O)N([C@@H](C)CO)C[C@H]2C)cc1`, for which the outcome was inactive.
With `COc1ccc(C#Cc2ccc3c(c2)O[C@@H](CN(C)C(=O)Nc2cccc(OC)c2)[C@@H](C)CN([C@H](C)CO)S3(=O)=O)cc1` the entry was “inactive”; with `C[C@H](CO)N1C[C@H](C)[C@H](CN(C)S(=O)(=O)c2ccc([N+](=O)[O-])cc2)OCc2ccccc2-c2c(n(C)c3ccccc23)C1=O`, “inactive”.
`O=C(c1ccncc1)N1CC(=O)N2[C@H](C1)[C@@H](c1ccc(-c3cccnc3)cc1)[C@@H]2CO`: the compound was classed as inactive.
With `C[C@@H]1CN([C@@H](C)CO)C(=O)c2cccc(NC(=O)C3CC3)c2O[C@@H]1CN(C)C(=O)Nc1ccc(C(F)(F)F)cc1` the entry was “inactive”.
Take `COCC#Cc1ccc(CC[C@H]2O[C@H]3CC[C@H](CO)O[C@H]3C[C@@H]2n2cc(C3CC3)nn2)cc1`: the result was inactive.
For the compound `C[C@@H]1CN([C@H](C)CO)S(=O)(=O)c2ccc(C#Cc3ccccc3F)cc2O[C@H]1CN(C)C(=O)c1ccc2c(c1)OCO2`, the compound was classed as inactive.
In the case of `COc1ccc(C#Cc2ccc3c(c2)O[C@@H](CN(C)C(=O)Nc2cccc(OC)c2)[C@H](C)CN([C@H](C)CO)S3(=O)=O)cc1` it was “inactive”; in that of `COc1ccc(NC(=O)N2CCCCN3[C@@H](CO)[C@H](c4ccc(C#Cc5ccccn5)cc4)[C@@H]3C2)cc1`, “inactive”.
In the case of `N#C[C@@H]1[C@H](c2ccccc2C2=CCCCC2)[C@@H](CO)N1C(=O)c1cccc(F)c1` it was “inactive”.
Regarding `O=C(Nc1ccccc1F)N1CCCCN2[C@H](CO)[C@H](c3ccc(C#Cc4cccnc4)cc3)[C@@H]2C1`, the call was inactive.
In the case of `C[C@@H]1CN([C@@H](C)CO)C(=O)c2cccc(NC(=O)c3ccc(-c4nccs4)cc3)c2O[C@H]1CN(C)Cc1ccc(Cl)c(Cl)c1` it was “inactive”.
With `CC(C)(C)S(=O)N1Cc2cc(C(=O)NCc3ccc(Oc4ccccc4)cc3)nc(-c3cccc(-c4cccc(F)c4)c3)c2[C@@H]1CCO` (some centres undefined) the entry was “inactive”; with `CN1c2ccc(C#Cc3cccnc3)cc2[C@H]2[C@H](CCN2S(=O)(=O)c2ccc(F)cc2)[C@H]1CO`, “inactive”.
With `COc1ccc(NC(=O)N(C)C[C@@H]2Oc3c(NC(=O)c4nc5ccccc5s4)cccc3C(=O)N([C@@H](C)CO)C[C@H]2C)cc1` the entry was “inactive”.
As to `COc1ccc(-c2ccccc2[C@H]2[C@@H](C#N)N(C(=O)C3CCCCC3)[C@H]2CO)cc1`, the compound was called inactive.
With `COc1ccc(NC(=O)N2CCC3(CC2)CN(C(=O)C2CCC2)[C@H](CO)c2c3c3ccc(OC)cc3n2C)cc1` the entry was “inactive”.
As for `COc1ccc2c3c(n(C)c2c1)[C@@H](CO)N(C(=O)c1ccc(F)cc1)CC31CCN(C(=O)Nc2ccc(F)cc2)CC1`, the outcome was inactive.
As to `COc1cccc(C#Cc2ccc([C@H]3[C@@H](CO)N(C(=O)C4CCC4)[C@H]3C#N)cc2)c1`, the result was inactive.
